Laboratory results taken from PubChem BioAssay.
Calls of active or inactive are those of the source. The rule behind the calls is not given here.

Target: Pantothenate synthetase (Mycobacterium tuberculosis (strain ATCC 25618 / H37Rv)) (UniProt P9WIL5)
Test: Coupled enzyme confirmation of inhibitors against recombinant Mtb PanC (AID 375);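 note: 0% = full reaction with vehicle and 100% = no enzyme background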
Conditions: coupled enzyme assay; at 10 µM, active compounds read high

Chain of Pantothenate synthetase (Mycobacterium tuberculosis (strain ATCC 25618 / H37Rv)) (P9WIL5 whole entry, looked up): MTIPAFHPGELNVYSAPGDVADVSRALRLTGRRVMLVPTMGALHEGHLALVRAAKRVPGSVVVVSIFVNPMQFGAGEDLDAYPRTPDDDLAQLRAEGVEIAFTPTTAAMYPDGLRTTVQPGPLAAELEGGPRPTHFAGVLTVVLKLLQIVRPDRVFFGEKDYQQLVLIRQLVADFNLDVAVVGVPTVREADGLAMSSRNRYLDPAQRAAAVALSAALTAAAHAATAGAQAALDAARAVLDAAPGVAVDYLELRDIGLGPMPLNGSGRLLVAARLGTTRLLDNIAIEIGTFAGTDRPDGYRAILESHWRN

SMILES | inhibition
COc1ccc(C(=O)NCc2nnc(SC)n2C2CCCCC2)cc1 | 2% (inactive)
CCN(CC)c1nc2nonc2nc1N(CC)CC | 0% (inactive)
CCOC(=O)Nc1ccc2c(c1)N(C(=O)CN(CC)CC)c1ccccc1C=C2 | 0% (inactive)
COc1ccc(C)cc1NC(=O)CSc1nnnn1Cc1ccccc1 | 2% (inactive)
Cn1c(SCC(=O)c2ccc(-c3ccccc3)cc2)nnc1-c1ccco1 | 2% (inactive)
Cc1ccc2c(c1C)NC(=O)C2(O)CC(=O)c1ccc2c(c1)OCO2 (centres undefined) | 0% (inactive)
Cc1cc(C)nc(SCC(=O)Nc2ccc(S(=O)(=O)Nc3nccs3)cc2)n1 | 0% (inactive)
CC1CCCN(S(=O)(=O)c2ccc(C(=O)Nc3nnc(-c4ccccc4Cl)o3)cc2)C1 (centres undefined) | 0% (inactive)
CN1C(=O)C(O)(CC(=O)c2ccc(F)cc2)c2cc(Br)ccc21 (centres undefined) | 0% (inactive)
c1ccc(-c2ccc(C(c3ccccc3)n3ccnc3)cc2)cc1 (centres undefined) | 3% (inactive)
CCCCCn1c(N2CCN(Cc3ccccc3)CC2)nc2c1c(=O)[nH]c(=O)n2C | 6% (inactive)
O=S(=O)(CCOc1ccccc1)c1nc2ccccc2[nH]1 | 0% (inactive)
CCC(C)(C)NC(=O)C(OC(=O)c1ccco1)c1ccccc1OC (centres undefined) | 0% (inactive)
CO[C@H]1C=CO[C@@]2(C)Oc3c(C)c(O)c4c(O)c(c(C=NN5CCN(C)CC5)c(O)c4c3C2=O)NC(=O)C(C)=CC=C[C@H](C)[C@H](O)[C@@H](C)[C@@H](O)[C@@H](C)[C@H](OC(C)=O)[C@@H]1C | 3% (inactive)
Cc1cc(C)c(NC2=NCC(=O)N2C2CCCCC2)c(C)c1 | 0% (inactive)
COc1ccc(C(=O)NC(=O)CSc2nnc(-c3ccco3)n2-c2ccccc2)cc1 | 0% (inactive)
O=C(C1CCN(c2nnnn2-c2ccccc2)CC1)N1CCN(c2ccccc2)CC1 | 0% (inactive)
Cc1ccc(O)c(-c2cc(C(=O)Nc3ccc(S(=O)(=O)N4CC(C)OC(C)C4)cc3)[nH]n2)c1 (centres undefined) | 5% (inactive)
O=C(Nc1ccc2c(c1)OCO2)c1ccc(Br)c(S(=O)(=O)N2CCCC2)c1 | 1% (inactive)
COc1ccc(C2=NO[C@@H]3C(=O)N(c4cccc(C)c4C)C(=O)[C@H]23)cc1OC | 1% (inactive)

SMILES | inhibition
Cc1coc2cc3oc(=O)c4c(c3cc12)CCC4 | 11% (inactive)
COc1ccc(Oc2c(C)oc3cc(OC(=O)N4CCOCC4)ccc3c2=O)cc1 | 3% (inactive)
Cc1ccc(CNC(=O)c2coc(=O)c3ccccc23)o1 | 0% (inactive)
O=C(NC1CCCCC1)c1ccc(S(=O)(=O)N2CCCCC2)cc1 | 0% (inactive)
COc1cccc(N2CCN(c3c4c(nc5ncnn35)CCC4)CC2)c1 | 0% (inactive)
O=C(Nc1ccccc1)N(CCN1CCOCC1)Cc1ccccc1F | 0% (inactive)
COc1ccc(C(=O)NCCn2ccc3ccccc32)cc1 | 0% (inactive)
O=C(NC1CC2CCC1C2)C1COc2ccccc2O1 (centres undefined) | 0% (inactive)
CCCS(=O)(=O)NCCc1cc2cc(C)c(C)cc2[nH]c1=O | 0% (inactive)
Nc1ncnc2c1ncn2[C@@H]1O[C@H](CO)[C@@H](O)[C@H]1O | 0% (inactive)
CCOc1ccc(NCc2nnc(SCC(=O)Nc3cc(C)on3)n2-c2ccccc2OC)cc1 | 13% (inactive)
CC(CN1CCN(C)CC1)OC(=O)c1ccc(Cl)cc1Cl (centres undefined) | 0% (inactive)
Cc1ccc(S(=O)(=O)N2CCOCC2)cc1C(=O)Nc1ccc(-c2cn3ccsc3n2)cc1 | 3% (inactive)
O=C(Cn1cc2c(n1)CCCCC2)N1CCc2ccccc21 | 0% (inactive)
CCCc1cc(C(N)=O)c(NC(=O)c2ccco2)s1 | 0% (inactive)
O=C1CCCC2=C1C(c1cccc(Br)c1)n1nc(-c3ccco3)nc1N2 (centres undefined) | 0% (inactive)
O=C1CC(N2CCC(C(=O)N3CCCCC3)CC2)C(=O)N1 (centres undefined) | 11% (inactive)
Cc1ccccc1-c1noc(N)c1C#N | 0% (inactive)
CN(C)S(=O)(=O)N1CCN(S(=O)(=O)c2ccc(F)cc2)CC1 | 0% (inactive)
